Results as given in PMC7862700, “An all-to-all approach to the identification of sequence-specific readers for epigenetic DNA modifications on cytosine”.

Legend:
Test in all cases: DAPPL (digital affinity profiling via proximity ligation, sequencing); 10 mM Tris-HCl pH 7.5, 50 mM NaCl, 1 mM DTT, 4% glycerol, room temperature, 30 min; GST-TFs on glutathione beads, 16-mer random dsDNA library, 0.1% formaldehyde crosslink after washing; high values mean tight binding
Settings in all cases: protein: recombinant; tags: N-terminal GST; dsDNA, one strand shown
[1] = molecular target: T1, FLI1 (Homo sapiens, UniProt Q01543 1-452)
T1 sequence: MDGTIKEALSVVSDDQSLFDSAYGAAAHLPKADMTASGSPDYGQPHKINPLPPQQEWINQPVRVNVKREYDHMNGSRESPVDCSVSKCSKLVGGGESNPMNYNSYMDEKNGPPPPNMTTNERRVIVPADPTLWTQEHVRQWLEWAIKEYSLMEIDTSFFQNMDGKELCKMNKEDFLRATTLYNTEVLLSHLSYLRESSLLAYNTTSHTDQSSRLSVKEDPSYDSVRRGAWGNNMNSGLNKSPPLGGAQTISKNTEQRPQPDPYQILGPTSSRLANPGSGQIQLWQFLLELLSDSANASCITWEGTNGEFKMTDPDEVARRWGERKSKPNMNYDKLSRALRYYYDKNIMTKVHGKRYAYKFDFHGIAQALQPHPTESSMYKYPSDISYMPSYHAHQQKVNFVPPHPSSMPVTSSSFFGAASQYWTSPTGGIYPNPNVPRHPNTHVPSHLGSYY
Summary of the method: (§1)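 Yeast served to express human transcription factors as GST fusions, which were then captured on glutathione beads and labelled with DNA barcodes. Pooled with a tag-only sample, they were incubated with 200 nmole of a 16-mer random double-stranded DNA library for 30 min at room temperature in Tris/NaCl/DTT/glycerol buffer, washed, crosslinked with 0.1% formaldehyde, ligated by proximity, amplified by PCR and sequenced. Dividing each hexamer's read frequency for a factor by its frequency for the tag-only sample gives the binding signal.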

[2] = molecular target: T2, ELK1 (Homo sapiens, UniProt P19419 1-428)
T2 sequence: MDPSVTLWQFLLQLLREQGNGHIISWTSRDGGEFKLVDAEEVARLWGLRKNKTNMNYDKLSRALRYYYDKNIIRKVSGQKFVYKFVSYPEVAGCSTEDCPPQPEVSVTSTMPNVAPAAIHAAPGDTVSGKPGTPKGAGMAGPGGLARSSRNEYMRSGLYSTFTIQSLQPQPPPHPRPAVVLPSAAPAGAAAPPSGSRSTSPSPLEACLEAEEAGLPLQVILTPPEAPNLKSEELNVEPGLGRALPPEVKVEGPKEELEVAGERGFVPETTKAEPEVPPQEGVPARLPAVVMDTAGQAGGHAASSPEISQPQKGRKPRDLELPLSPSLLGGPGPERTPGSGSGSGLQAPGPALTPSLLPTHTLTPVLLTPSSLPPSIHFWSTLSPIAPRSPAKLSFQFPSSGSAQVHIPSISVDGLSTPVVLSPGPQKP
Summary of the method: as §1

[3] = molecular target: T3, GABPA (Homo sapiens, UniProt Q06546 1-454)
T3 sequence: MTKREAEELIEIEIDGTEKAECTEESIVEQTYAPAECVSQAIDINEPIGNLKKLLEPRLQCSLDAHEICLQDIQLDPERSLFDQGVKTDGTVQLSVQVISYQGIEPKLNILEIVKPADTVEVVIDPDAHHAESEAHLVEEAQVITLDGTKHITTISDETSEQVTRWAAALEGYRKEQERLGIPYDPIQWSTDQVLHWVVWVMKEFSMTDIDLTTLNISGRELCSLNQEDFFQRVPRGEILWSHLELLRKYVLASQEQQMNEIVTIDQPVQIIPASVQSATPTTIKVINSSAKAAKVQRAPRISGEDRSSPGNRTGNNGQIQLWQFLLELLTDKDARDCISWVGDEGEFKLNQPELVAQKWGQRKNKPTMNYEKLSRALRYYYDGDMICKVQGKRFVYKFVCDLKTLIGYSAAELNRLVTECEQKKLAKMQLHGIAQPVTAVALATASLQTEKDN
Summary of the method: as §1

[4] = molecular target: T4, ERG (Homo sapiens, UniProt P11308 1-479)
T4 sequence: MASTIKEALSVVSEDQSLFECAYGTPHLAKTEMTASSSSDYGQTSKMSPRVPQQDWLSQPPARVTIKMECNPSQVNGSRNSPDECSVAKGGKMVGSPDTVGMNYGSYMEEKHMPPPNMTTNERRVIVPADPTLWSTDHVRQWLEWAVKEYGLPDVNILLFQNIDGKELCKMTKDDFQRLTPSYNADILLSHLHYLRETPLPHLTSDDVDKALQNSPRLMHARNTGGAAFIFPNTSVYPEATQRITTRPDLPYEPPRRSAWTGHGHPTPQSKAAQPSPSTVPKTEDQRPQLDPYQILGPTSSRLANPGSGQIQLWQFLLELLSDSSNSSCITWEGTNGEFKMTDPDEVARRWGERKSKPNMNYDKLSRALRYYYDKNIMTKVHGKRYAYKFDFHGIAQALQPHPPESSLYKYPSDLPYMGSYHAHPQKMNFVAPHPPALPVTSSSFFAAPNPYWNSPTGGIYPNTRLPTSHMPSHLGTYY
Summary of the method: as §1

[5] = molecular target: ELF1 (Homo sapiens, UniProt P32519 1-619)
Summary of the method: as §1

[6] = molecular target: T5, EHF (Homo sapiens, UniProt Q9NZC4 1-300)
T5 sequence: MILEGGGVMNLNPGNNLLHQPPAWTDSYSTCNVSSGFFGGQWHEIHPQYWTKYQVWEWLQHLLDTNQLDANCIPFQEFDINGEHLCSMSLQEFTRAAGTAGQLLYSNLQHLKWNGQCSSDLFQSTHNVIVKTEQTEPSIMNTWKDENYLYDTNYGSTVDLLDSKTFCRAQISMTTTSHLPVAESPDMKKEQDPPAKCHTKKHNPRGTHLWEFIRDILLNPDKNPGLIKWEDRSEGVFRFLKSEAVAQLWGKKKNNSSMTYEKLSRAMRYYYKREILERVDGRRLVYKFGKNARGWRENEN
Summary of the method: as §1

[7] = molecular target: SPI1 (Homo sapiens, UniProt P17947 1-270)
Summary of the method: as §1

[8] = molecular target: SPIB (Homo sapiens, UniProt Q01892 1-262)
Summary of the method: as §1

[9] = molecular target: T6, ELK3 (Homo sapiens, UniProt P41970 1-407)
T6 sequence: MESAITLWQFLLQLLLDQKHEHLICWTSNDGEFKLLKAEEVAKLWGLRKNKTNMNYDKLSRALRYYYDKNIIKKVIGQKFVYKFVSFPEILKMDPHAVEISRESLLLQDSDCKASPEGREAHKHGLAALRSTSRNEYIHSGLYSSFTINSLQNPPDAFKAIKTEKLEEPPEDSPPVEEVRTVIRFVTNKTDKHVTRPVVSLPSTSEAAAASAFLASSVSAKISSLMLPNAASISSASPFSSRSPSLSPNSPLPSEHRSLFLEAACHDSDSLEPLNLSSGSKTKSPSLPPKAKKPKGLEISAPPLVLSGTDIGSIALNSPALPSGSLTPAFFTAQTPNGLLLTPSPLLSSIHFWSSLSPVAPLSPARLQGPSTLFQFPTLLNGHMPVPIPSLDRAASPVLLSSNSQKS
Summary of the method: as §1

[10] = molecular target: T7, FEV (Homo sapiens, UniProt Q99581 1-238)
T7 sequence: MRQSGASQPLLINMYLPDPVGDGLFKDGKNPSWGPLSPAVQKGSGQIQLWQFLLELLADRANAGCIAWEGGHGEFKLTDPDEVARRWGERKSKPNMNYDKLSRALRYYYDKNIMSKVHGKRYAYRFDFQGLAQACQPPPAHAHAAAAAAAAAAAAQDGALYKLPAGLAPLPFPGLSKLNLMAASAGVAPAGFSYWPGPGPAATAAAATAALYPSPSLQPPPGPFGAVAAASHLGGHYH
Summary of the method: as §1

[11] = molecular target: ETV5 (Homo sapiens, UniProt P41161 1-510)
Summary of the method: as §1

[12] = molecular target: T8, SPIC (Homo sapiens, UniProt Q8N5J4 1-248)
T8 sequence: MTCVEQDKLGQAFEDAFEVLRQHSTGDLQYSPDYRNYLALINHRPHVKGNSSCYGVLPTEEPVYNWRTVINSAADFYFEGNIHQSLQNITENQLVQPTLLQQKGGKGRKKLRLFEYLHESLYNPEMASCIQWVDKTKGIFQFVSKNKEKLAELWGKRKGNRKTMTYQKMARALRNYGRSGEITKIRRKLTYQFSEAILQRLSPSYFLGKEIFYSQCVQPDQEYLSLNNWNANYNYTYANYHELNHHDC
Summary of the method: as §1

[13] = molecular target: ELF4 (Homo sapiens, UniProt Q99607 1-663)
Summary of the method: as §1

[14] = molecular target: T9, ELK4 (Homo sapiens, UniProt P28324-2 1-405)
T9 sequence: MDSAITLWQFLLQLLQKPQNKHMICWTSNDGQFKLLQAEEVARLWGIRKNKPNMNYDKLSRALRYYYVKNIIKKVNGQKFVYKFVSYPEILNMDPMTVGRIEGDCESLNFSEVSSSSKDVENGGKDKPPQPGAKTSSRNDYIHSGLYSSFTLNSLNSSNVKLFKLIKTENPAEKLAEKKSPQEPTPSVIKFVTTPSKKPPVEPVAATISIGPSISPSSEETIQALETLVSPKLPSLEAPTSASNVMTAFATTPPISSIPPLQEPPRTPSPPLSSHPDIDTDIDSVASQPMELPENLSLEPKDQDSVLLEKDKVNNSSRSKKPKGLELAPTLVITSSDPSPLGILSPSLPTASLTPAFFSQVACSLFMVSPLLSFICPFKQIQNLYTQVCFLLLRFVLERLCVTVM
Summary of the method: as §1

[15] = molecular target: T10, ETV2 (Homo sapiens, UniProt O00321 1-342)
T10 sequence: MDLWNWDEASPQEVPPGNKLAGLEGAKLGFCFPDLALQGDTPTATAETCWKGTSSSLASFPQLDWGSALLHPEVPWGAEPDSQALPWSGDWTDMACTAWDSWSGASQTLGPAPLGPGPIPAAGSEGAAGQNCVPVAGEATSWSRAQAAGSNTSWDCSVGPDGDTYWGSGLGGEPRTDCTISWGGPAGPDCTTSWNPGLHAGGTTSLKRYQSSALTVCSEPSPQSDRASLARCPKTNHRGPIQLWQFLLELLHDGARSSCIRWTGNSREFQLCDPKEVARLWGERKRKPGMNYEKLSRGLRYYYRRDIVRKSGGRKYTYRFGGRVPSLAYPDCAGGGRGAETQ
Summary of the method: as §1

[16] = molecular target: T11, ELF3 (Homo sapiens, UniProt P78545 1-371)
T11 sequence: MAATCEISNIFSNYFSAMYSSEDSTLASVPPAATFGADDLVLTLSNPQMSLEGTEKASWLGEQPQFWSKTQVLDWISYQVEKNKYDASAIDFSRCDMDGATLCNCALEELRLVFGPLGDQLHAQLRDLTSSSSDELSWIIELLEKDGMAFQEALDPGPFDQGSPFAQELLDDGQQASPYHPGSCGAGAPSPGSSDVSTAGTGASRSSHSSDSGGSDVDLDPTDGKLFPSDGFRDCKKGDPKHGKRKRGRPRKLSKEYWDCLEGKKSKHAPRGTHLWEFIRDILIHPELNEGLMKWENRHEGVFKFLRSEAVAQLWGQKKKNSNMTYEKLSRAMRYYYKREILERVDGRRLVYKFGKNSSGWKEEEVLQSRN
Summary of the method: as §1

[17] = molecular target: ETV1 (Homo sapiens, UniProt P50549 1-477)
Summary of the method: as §1

ELF4, sequence (Q99607 whole entry): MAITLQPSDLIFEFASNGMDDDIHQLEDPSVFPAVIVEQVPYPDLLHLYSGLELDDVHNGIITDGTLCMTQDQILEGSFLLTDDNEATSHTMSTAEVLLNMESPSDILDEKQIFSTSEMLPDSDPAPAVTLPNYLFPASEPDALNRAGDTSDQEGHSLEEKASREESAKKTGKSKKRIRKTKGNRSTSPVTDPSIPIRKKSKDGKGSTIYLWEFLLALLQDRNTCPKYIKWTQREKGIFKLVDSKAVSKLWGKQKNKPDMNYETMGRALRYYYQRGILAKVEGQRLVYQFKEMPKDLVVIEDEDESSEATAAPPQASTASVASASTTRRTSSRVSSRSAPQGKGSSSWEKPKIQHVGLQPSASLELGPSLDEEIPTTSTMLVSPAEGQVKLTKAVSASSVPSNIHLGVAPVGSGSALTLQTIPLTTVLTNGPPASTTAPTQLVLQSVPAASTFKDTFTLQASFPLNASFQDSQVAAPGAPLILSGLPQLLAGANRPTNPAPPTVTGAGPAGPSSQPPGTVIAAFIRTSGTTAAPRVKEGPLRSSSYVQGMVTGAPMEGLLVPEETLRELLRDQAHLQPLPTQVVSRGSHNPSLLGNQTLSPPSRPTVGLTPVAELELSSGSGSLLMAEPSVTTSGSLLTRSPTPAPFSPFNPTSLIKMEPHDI
ETV1, sequence (P50549 whole entry): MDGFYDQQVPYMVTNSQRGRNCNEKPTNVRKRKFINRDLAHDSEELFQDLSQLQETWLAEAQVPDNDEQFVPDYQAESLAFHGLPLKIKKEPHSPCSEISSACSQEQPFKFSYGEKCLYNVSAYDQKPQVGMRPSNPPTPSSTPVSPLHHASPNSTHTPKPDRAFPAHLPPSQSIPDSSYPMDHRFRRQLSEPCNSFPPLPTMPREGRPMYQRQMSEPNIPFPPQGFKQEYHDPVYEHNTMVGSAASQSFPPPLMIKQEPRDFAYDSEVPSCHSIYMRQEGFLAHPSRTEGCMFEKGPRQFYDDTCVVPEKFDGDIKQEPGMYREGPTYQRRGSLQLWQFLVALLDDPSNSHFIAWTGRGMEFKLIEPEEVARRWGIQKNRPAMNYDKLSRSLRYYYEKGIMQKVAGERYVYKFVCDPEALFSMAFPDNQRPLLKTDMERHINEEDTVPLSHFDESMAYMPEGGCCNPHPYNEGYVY
ETV5, sequence (P41161 whole entry): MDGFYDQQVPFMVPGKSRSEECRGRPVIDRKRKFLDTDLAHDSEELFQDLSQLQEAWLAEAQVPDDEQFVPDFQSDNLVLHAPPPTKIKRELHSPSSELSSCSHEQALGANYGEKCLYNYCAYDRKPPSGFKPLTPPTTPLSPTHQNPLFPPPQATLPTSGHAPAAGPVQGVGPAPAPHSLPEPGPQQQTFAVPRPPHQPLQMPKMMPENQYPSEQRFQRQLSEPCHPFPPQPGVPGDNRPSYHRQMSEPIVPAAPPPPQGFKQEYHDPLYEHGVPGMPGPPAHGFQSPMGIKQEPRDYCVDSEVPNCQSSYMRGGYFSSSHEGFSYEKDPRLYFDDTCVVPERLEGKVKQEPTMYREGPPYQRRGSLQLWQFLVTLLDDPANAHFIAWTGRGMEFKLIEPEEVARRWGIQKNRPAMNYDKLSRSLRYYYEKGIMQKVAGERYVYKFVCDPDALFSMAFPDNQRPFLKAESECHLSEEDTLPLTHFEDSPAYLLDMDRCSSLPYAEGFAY
SPIB, sequence (Q01892 whole entry): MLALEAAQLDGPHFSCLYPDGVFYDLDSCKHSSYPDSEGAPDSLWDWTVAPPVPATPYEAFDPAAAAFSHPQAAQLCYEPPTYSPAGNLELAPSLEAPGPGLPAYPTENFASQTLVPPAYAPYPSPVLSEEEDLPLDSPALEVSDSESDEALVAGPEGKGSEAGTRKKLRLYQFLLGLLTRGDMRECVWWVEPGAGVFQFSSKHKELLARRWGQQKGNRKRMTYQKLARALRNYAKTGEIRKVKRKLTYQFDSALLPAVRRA
ELF1, sequence (P32519 whole entry): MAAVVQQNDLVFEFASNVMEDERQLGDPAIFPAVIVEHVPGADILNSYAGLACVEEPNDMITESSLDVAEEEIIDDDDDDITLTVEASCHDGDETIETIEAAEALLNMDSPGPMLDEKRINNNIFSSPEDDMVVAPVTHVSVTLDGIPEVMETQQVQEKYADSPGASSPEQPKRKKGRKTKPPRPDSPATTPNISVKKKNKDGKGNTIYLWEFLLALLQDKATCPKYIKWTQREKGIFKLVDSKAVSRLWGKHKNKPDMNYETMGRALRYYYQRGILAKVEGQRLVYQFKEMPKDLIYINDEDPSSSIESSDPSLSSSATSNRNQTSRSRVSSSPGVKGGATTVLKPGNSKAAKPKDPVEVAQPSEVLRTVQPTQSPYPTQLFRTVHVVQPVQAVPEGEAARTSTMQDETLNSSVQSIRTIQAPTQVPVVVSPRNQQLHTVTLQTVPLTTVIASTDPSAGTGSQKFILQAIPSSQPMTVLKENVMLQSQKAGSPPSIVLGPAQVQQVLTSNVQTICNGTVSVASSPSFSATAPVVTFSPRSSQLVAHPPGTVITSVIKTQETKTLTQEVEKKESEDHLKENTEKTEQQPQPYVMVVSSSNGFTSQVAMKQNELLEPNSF

| Sequence | binding signal [1] | binding signal [2] | binding signal [3] | binding signal [4] | binding signal [5] | binding signal [6] | binding signal [7] | binding signal [8] | binding signal [9] | binding signal [10] | binding signal [11] | binding signal [12] | binding signal [13] | binding signal [14] | binding signal [15] | binding signal [16] | binding signal [17] |
| --- | --- | --- | --- | --- | --- | --- | --- | --- | --- | --- | --- | --- | --- | --- | --- | --- | --- |
| CTGTCA | 1.21 fold enrichment (6-mer frequency, TF over GST control) | 1.11 fold enrichment (6-mer frequency, TF over GST control) | 1.2 fold enrichment (6-mer frequency, TF over GST control) | 1.14 fold enrichment (6-mer frequency, TF over GST control) | 1.19 fold enrichment (6-mer frequency, TF over GST control) | 1.12 fold enrichment (6-mer frequency, TF over GST control) | 1.1 fold enrichment (6-mer frequency, TF over GST control) | 1.15 fold enrichment (6-mer frequency, TF over GST control) | 1.08 fold enrichment (6-mer frequency, TF over GST control) | 1.03 fold enrichment (6-mer frequency, TF over GST control) | 1.06 fold enrichment (6-mer frequency, TF over GST control) | 1.27 fold enrichment (6-mer frequency, TF over GST control) | 1.13 fold enrichment (6-mer frequency, TF over GST control) | 1.27 fold enrichment (6-mer frequency, TF over GST control) | 1.19 fold enrichment (6-mer frequency, TF over GST control) | 1.16 fold enrichment (6-mer frequency, TF over GST control) | 1.14 fold enrichment (6-mer frequency, TF over GST control) |
| GTCCCC | 1.14 fold enrichment (6-mer frequency, TF over GST control) | 1.29 fold enrichment (6-mer frequency, TF over GST control) | 1.19 fold enrichment (6-mer frequency, TF over GST control) | 1.23 fold enrichment (6-mer frequency, TF over GST control) | 1.19 fold enrichment (6-mer frequency, TF over GST control) | 1.28 fold enrichment (6-mer frequency, TF over GST control) | 1.23 fold enrichment (6-mer frequency, TF over GST control) | 1.24 fold enrichment (6-mer frequency, TF over GST control) | 1.29 fold enrichment (6-mer frequency, TF over GST control) | 1.18 fold enrichment (6-mer frequency, TF over GST control) | 1.27 fold enrichment (6-mer frequency, TF over GST control) | 1.26 fold enrichment (6-mer frequency, TF over GST control) | 1.2 fold enrichment (6-mer frequency, TF over GST control) | 1.26 fold enrichment (6-mer frequency, TF over GST control) | 1.22 fold enrichment (6-mer frequency, TF over GST control) | 1.38 fold enrichment (6-mer frequency, TF over GST control) | 1.29 fold enrichment (6-mer frequency, TF over GST control) |
